The text below walks through data of PubChem BioAssay (NCI).

Experiment [1] is described as follows: NCI Yeast Anticancer Drug Screen. Data for the rad50 strain (AID 155).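 Further: 0% = growth of vehicle-only cultures of the same strain.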 The following applies: S. cerevisiae rad50 strain growth inhibition; at 50.0 µM; stronger effect = higher value. The gist of the method: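 A DNA repair-deficient yeast mutant serves as the test organism; compound-induced growth inhibition is calculated against vehicle-treated cells.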
Experiment [2] can be described thus: NCI Yeast Anticancer Drug Screen. Data for the mec2-1 strain (AID 157). The following applies: S. cerevisiae mec2-1 strain, at 50.0 µM, stronger effect = higher value. Summed up:
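Growth inhibition is read against vehicle-treated controls after compound exposure of the mec2-1 yeast strain, which is defective in DNA damage repair or cell cycle control.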

Experiment [3] in a line: NCI Yeast Anticancer Drug Screen. Data for the sgs1 mgt1 strain (AID 161).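 Further: 0% = growth of cultures given vehicle only.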 The following applies: S. cerevisiae sgs1 mgt1 strain, at 50.0 µM, stronger effect = higher value. The gist of the method:
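Compounds are added to genetically altered yeast, and growth is compared with cultures given vehicle alone to give percent inhibition.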

Experiment [4] in a line: NCI Yeast Anticancer Drug Screen. Data for the cln2 rad14 strain (AID 165).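 Further: 0% = growth equal to vehicle treated cultures.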 The following applies: S. cerevisiae cln2 rad14 strain, at 50.0 µM, stronger effect = higher value. Summed up:
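Growth inhibition, relative to vehicle-treated controls, is the read-out. The test organism is a yeast strain with defined genetic alterations, cln2 rad14.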

The nature of experiment [5]: NCI Yeast Anticancer Drug Screen. Data for the bub3 strain (AID 167). The note with it: S. cerevisiae bub3 mutant strain, at 50.0 µM, stronger effect = higher value. The gist of the method: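 Inhibition values come from growth of compound-treated mutant yeast normalised to vehicle-treated controls.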
The nature of experiment [6]: NCI Yeast Anticancer Drug Screen. Data for the mlh1 rad18 strain (AID 175). The note with it: S. cerevisiae mlh1 rad18 strain growth inhibition; at 50.0 µM; stronger effect = higher value. Summed up: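 Cells of a genetically altered yeast strain, deficient in DNA damage repair, were treated with compound. Their growth was then compared with that of vehicle-treated cultures to give inhibition.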

Several values for one entry are separate records, joined by “and”; a condition that tells them apart may be missing. Equal entries are not always repeated. About 79,000 compounds went through this panel and 15% of them were active in at least one assay; those are over-represented in the sample as a whole. More than one record can exist for a structure, and the calls need not agree. Activity calls are given as the source filed them. No stated cut-off is given here; in the data, active means growth inhibition above about 70%; inactive means the rest.

For `COC1C(OC(C)=O)CC(=O)OC(C)C/C=C/C=C\C(O)C(C)CC(CC=O)C1OC1OC(C)C(OC2CC(C)(O)C(OC(=O)CC(C)C)C(C)O2)C(N(C)C)C1O` (configuration not stated), the growth inhibition in experiment [1] was -0.2% (inactive) and -2.9% (inactive); in experiment [2] it was -10.4% (inactive) and -25.7% (inactive); in experiment [3], -22.6% (inactive) and -34% (inactive); in experiment [4], -4.95% (inactive) and 4.75% (inactive); in experiment [5] it was -27.1% (inactive) and -30.9% (inactive); in experiment [6] it was -2% (inactive) and -6.85% (inactive).
With `CN(C)c1ccc(/C=C2\c3ccccc3-c3ccc([N+](=O)[O-])cc32)cc1`, the growth inhibition in experiment [1] is 20.9% (inactive) and 6.65% (inactive); in experiment [2] it was -9.8% (inactive) and -6.75% (inactive); in experiment [3], -21.1% (inactive) and -11% (inactive); in experiment [4], -27.2% (inactive) and -8.2% (inactive); in experiment [5], -19.6% (inactive) and 4.45% (inactive); in experiment [6], -4.35% (inactive) and 8% (inactive).
Take `CC(C)(O)CN/C=C(\C(=O)OC(C)(C)C)N1C(=O)c2ccccc2C1=O`: the growth inhibition is 17.1% (inactive) and -17% (inactive) in experiment [1]; 3% (inactive) and -6.7% (inactive) in experiment [2]; 13.8% (inactive) and -5.45% (inactive) in experiment [3]; -39% (inactive) and -11.5% (inactive) in experiment [4]; -1.65% (inactive) and -4.95% (inactive) in experiment [5]; 2.8% (inactive) and 17.6% (inactive) in experiment [6].
On to `COc1ccc2c(c1OC)C(=O)N1C2=Cc2c(cc3c(c2OC)OCO3)CC1N(C)C` (configuration not stated), for which the growth inhibition is 16.7% (inactive) and 30.1% (inactive) in experiment [1]; -26.1% (inactive) and 33.8% (inactive) in experiment [2]; 39.9% (inactive) and 57.1% (inactive) in experiment [3]; 12.3% (inactive) and 13% (inactive) in experiment [4]; -11.8% (inactive) and 17.6% (inactive) in experiment [5]; 12.7% (inactive) and 41.2% (inactive) in experiment [6].
Turning to `CC(=O)NC1CCC(C(F)(F)F)CC1` (configuration not stated), the growth inhibition is 9.9% (inactive) and 2.15% (inactive) in experiment [1]; 5.75% (inactive) and -5.7% (inactive) in experiment [2]; -9.5% (inactive) and -4.95% (inactive) in experiment [3]; -6.2% (inactive) and -21.2% (inactive) in experiment [4]; -1.75% (inactive) and -2.55% (inactive) in experiment [5]; 12.8% (inactive) and 8.05% (inactive) in experiment [6].
With `O=C(O)C1=C/C(=C(/c2ccccc2)c2cc(C(=O)O)c(O)c3ccccc23)c2ccccc2C1=O`, the growth inhibition is 4.2% (inactive) and -7.7% (inactive) in experiment [1]; -29.1% (inactive) and -27.1% (inactive) in experiment [2]; -21.2% (inactive) and -34.4% (inactive) in experiment [3]; 22.7% (inactive) and 23.1% (inactive) in experiment [4]; -9.45% (inactive) and -3.8% (inactive) in experiment [5]; -1.45% (inactive) and -4.1% (inactive) in experiment [6].
In the case of `CCCc1ccc(OC2OC(COC(C)=O)C(OC(C)=O)C(OC(C)=O)C2OC(C)=O)cc1` (configuration not stated), the growth inhibition in experiment [1] is -7% (inactive) and -12.6% (inactive); in experiment [2], -9.65% (inactive) and 2.4% (inactive); in experiment [3], -13.5% (inactive) and 9.65% (inactive); in experiment [4], -5.25% (inactive) and 3.95% (inactive); in experiment [5] it was -37% (inactive) and 5.1% (inactive); in experiment [6], -8.05% (inactive) and 4.1% (inactive).
For `O=c1c([N+](=O)[O-])c[nH]c2cc(Cl)ccc12`, the growth inhibition was -38.3% (inactive) and 6.4% (inactive) in experiment [1]; 2.25% (inactive) and -2.2% (inactive) in experiment [2]; -19.2% (inactive) and 8.3% (inactive) in experiment [3]; 0.25% (inactive) and 35.5% (inactive) in experiment [4]; -6% (inactive) and 11.6% (inactive) in experiment [5]; -33.7% (inactive) and 15.8% (inactive) in experiment [6].
As for `CC(=O)c1c(-c2ccc(Cl)cc2)c(C#N)c(=S)n(C2OC(CO)C(O)C(O)C2O)c1-c1ccccc1` (configuration not stated), the growth inhibition in experiment [1] is 5.1% (inactive) and 4.5% (inactive); in experiment [2] it was 1.95% (inactive) and 6.1% (inactive); in experiment [3], 28.1% (inactive) and 34.5% (inactive); in experiment [4], 33.1% (inactive) and -7.6% (inactive); in experiment [5] it was -2.95% (inactive) and 39.5% (inactive); in experiment [6] it was 56.6% (inactive) and 15.9% (inactive).
For `N#CC(c1ccc([N+](=O)[O-])cc1)C(CC(=O)c1ccccc1)c1ccccc1` (configuration not stated), the growth inhibition was -1.3% (inactive) and -14.2% (inactive) in experiment [1]; -3% (inactive) and -14.6% (inactive) in experiment [2]; -15.2% (inactive) and -17.2% (inactive) in experiment [3]; -28.3% (inactive) and -46.9% (inactive) in experiment [4]; 37.8% (inactive) and 12.6% (inactive) in experiment [5]; 36.5% (inactive) and 14.3% (inactive) in experiment [6].
As for `NC(N)=NC(N)=Nc1ccc(S(N)(=O)=O)cc1`, the growth inhibition is 21.6% (inactive) and 10.5% (inactive) in experiment [1]; 14.7% (inactive) and 4.3% (inactive) in experiment [2]; 13.4% (inactive) and 14.7% (inactive) in experiment [3]; -13.8% (inactive) and -48.6% (inactive) in experiment [4]; 34.2% (inactive) and -9.8% (inactive) in experiment [5]; 34.2% (inactive) and 18.5% (inactive) in experiment [6].
With `Cc1ccc(S(=O)(=O)NN=C2C(C)(C)CC2(C)C)cc1`, the growth inhibition in experiment [1] was -21.9% (inactive) and 21.2% (inactive); in experiment [2] it was 1.15% (inactive) and -11.8% (inactive); in experiment [3] it was 8.55% (inactive) and 6.6% (inactive); in experiment [4], 13.9% (inactive) and -23.5% (inactive); in experiment [5], 6.15% (inactive) and -2.85% (inactive); in experiment [6], -24.8% (inactive) and 3.65% (inactive).
For the compound `COC1OC2COC(c3ccccc3)OC2C(OC(C)=O)C1OC(C)=O` (configuration not stated), the growth inhibition is 15.4% (inactive) and 5.85% (inactive) in experiment [1]; 10.2% (inactive) and 6.9% (inactive) in experiment [2]; 2.1% (inactive) and 4.05% (inactive) in experiment [3]; 2.4% (inactive) and 2.9% (inactive) in experiment [4]; 38.8% (inactive) and 10% (inactive) in experiment [5]; 19.9% (inactive) and -14.9% (inactive) in experiment [6].
Regarding `O=C1CCOC2=C1COC2=O`, the growth inhibition in experiment [1] was -30.7% (inactive) and 9.5% (inactive); in experiment [2] it was -6.05% (inactive) and 17.6% (inactive); in experiment [3] it was -2.4% (inactive) and -0.6% (inactive); in experiment [4] it was -25.6% (inactive) and 12.3% (inactive); in experiment [5], -7.95% (inactive) and 19.6% (inactive); in experiment [6], -1.2% (inactive) and 16.6% (inactive).
For `CC(=O)OCC1OC(n2c(-c3ccccc3)cc(-c3ccccc3)c(C#N)c2=O)C(OC(C)=O)C(OC(C)=O)C1OC(C)=O` (configuration not stated), the growth inhibition in experiment [1] was -14.3% (inactive) and -1.45% (inactive); in experiment [2], -3.7% (inactive) and 6.6% (inactive); in experiment [3] it was 1.8% (inactive) and 3.45% (inactive); in experiment [4] it was 23.6% (inactive) and 0.7% (inactive); in experiment [5] it was 5.4% (inactive) and 3.9% (inactive); in experiment [6], 16% (inactive) and -2.25% (inactive).
For `CC(C)(C)CC(C)(C)c1ccc(O)c(SSc2cc(C(C)(C)CC(C)(C)C)ccc2O)c1`, the growth inhibition in experiment [1] was 4.95% (inactive) and 11.8% (inactive); in experiment [2], -16.1% (inactive) and 4.4% (inactive); in experiment [3], 7.7% (inactive) and -8.55% (inactive); in experiment [4], 13.2% (inactive) and -17.5% (inactive); in experiment [5] it was 11.5% (inactive) and 0.5% (inactive); in experiment [6], 6.65% (inactive) and 24.1% (inactive).
`O=c1[nH][nH]c(=O)c2ccccc12`: the growth inhibition was 7.4% (inactive) and 8.6% (inactive) in experiment [1]; -24.6% (inactive) and -7.45% (inactive) in experiment [2]; -23.8% (inactive) and -6.7% (inactive) in experiment [3]; -1.3% (inactive) and -12.8% (inactive) in experiment [4]; -10.3% (inactive) and -0.95% (inactive) in experiment [5]; 2.75% (inactive) and 25.1% (inactive) in experiment [6].
As to `O=C1C(O)=C(Cl)C(=O)C(O)=C1Cl`, the growth inhibition in experiment [1] was 6.7% (inactive) and 13.6% (inactive); in experiment [2], 2.3% (inactive) and -26.3% (inactive); in experiment [3], -2.15% (inactive) and 25.3% (inactive); in experiment [4], -0.2% (inactive) and 5.3% (inactive); in experiment [5] it was 29.9% (inactive) and -11.3% (inactive); in experiment [6], -12.9% (inactive) and -3.2% (inactive).
Regarding `NC(=O)CC(N)C(=O)O` (configuration not stated), the growth inhibition was -4.4% (inactive) and -5.3% (inactive) in experiment [1]; -30.1% (inactive) and -1.65% (inactive) in experiment [2]; -10.8% (inactive) and -4.4% (inactive) in experiment [3]; -1% (inactive) and 11.7% (inactive) in experiment [4]; 1.5% (inactive) and -13.7% (inactive) in experiment [5]; 0.7% (inactive) and 2.65% (inactive) in experiment [6].
For the compound `CC(Cc1ccccc1)NC1=NCCO1` (configuration not stated), the growth inhibition is -10.2% (inactive) and -16.2% (inactive) in experiment [1]; -4.95% (inactive) and -18.4% (inactive) in experiment [2]; 0.55% (inactive) and 1.5% (inactive) in experiment [3]; 17.1% (inactive) and -13.2% (inactive) in experiment [4]; -25.9% (inactive) and -27.4% (inactive) in experiment [5]; 0.1% (inactive) and 72.5% (active) in experiment [6].
For the compound `C1=NCCCN1`, the growth inhibition is 19.4% (inactive) and 21.4% (inactive) in experiment [1]; -7.95% (inactive) and -23.4% (inactive) in experiment [2]; 13.3% (inactive) and 20.6% (inactive) in experiment [3]; 9.4% (inactive) and 6.35% (inactive) in experiment [4]; 18.2% (inactive) and 3% (inactive) in experiment [5]; 22.2% (inactive) and 18.6% (inactive) in experiment [6].
Consider `COC1OC2COCOC2C(O)C1O` (configuration not stated), for which the growth inhibition in experiment [1] was 16.4% (inactive) and 11.6% (inactive); in experiment [2] it was 17.1% (inactive) and 7.85% (inactive); in experiment [3], 10.9% (inactive) and 1.8% (inactive); in experiment [4] it was -53.6% (inactive) and -34.5% (inactive); in experiment [5], 14.9% (inactive) and 8.8% (inactive); in experiment [6], -4.9% (inactive) and 5.65% (inactive).
